Values joined by “and” are separate entries in the source; they are usually repeats but may differ in a detail not shown here. Equal values may be shown once. Screen size: about 260,000 compounds; about 1,300 (0.5%) were called active.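 How the source made its calls: active means percent inhibition above 40 after rounding to a whole number; inactive means the rest.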 What follows is part of a selection rich in actives, with near analogues and random picks from the rest. Where a structure was tested more than once in an assay, its records may differ in their call.

59 molecules from PubChem BioAssay AID1422 (Emory University Molecular Libraries Screening Center, 2008) can be followed below.

The target in the assay is Prostaglandin E2 receptor EP2 subtype (Homo sapiens) (UniProt P43116). As to the kind of experiment: human EP2 receptor antagonists, primary screen, TR-FRET cAMP, C6 glioma cells (AID 1422).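 Further: rat C6 glioma host cells with rolipram phosphodiesterase inhibitor present; the protocol text gives 20 µM as final concentration.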 Particulars: C6 glioma cells expressing human EP2, cAMP TR-FRET; at 25 µM; stronger effect = higher value; cells stimulated with saturating PGE2. (In TR-FRET formats the signal depends on donor and acceptor labels being close together.)
Sequence of Prostaglandin E2 receptor EP2 subtype (Homo sapiens) (P43116 whole entry, looked up): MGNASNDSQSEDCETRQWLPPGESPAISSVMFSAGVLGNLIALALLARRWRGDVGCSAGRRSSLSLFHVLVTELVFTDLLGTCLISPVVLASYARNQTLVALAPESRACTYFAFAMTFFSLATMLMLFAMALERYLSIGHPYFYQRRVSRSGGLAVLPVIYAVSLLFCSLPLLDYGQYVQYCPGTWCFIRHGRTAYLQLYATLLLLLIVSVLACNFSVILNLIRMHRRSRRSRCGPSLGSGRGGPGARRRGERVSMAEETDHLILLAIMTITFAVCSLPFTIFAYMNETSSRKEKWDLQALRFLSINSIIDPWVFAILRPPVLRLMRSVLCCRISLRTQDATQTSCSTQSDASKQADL
On to `CCOc1ccc2nc(NC(=O)c3ccc(NC(C)=O)cc3)sc2c1`, for which the inhibition was 11.4% (inactive).

For the molecule `CCC(CN1CCC(C)CC1)NC(=O)Cc1c(C)nc(OC)nc1OC` (centres undefined), the inhibition is 0.46% (inactive).

In the case of `Cc1nc(NC(=O)CSc2nnc3c(C)cc4cc5c(cc4n23)OCCO5)sc1C`, the inhibition was 40.1% (active).

In the case of `COC(=O)c1ccc(Cn2nc([N+](=O)[O-])c(Cl)c2C)cc1`, the inhibition was 12.7% (inactive).

For the molecule `COc1ccc2nc(Nc3nc(-c4cc5ccccc5oc4=O)cs3)sc2c1`, the inhibition was 6.47% (inactive).

On to `CCOc1ccc(OCC)c(NC(=O)CSc2nc3cc4c(cc3cc2C)OCO4)c1`, for which the inhibition was 15.2% (inactive).

In the case of `COc1ccc2c(c1)N(C)/C(=c1\s/c(=C3\SC(=S)N(C)C3=O)n(C)c1=O)S2`, the inhibition is 17.4% (inactive).

For `COc1ccccc1CSc1nc2ccccc2[nH]1`, the inhibition was -5.57% (inactive).

`O=C(Nc1ccccc1)c1nnsc1S(=O)(=O)c1ccc(Cl)cc1`: the inhibition is 114% (active).

With `CCN1/C(=C\c2ccc3ccccc3[n+]2CC)Sc2cc(C)ccc21`, the inhibition is 88.5% (active).

On to `COc1ccc2cc(C#N)c(SCC(=O)Nc3ccccc3Br)nc2c1`, for which the inhibition was 27% (inactive).

As for `Cc1[nH]c2ccc(-c3nnc(SCCC#N)n3C)cc2c1C`, the inhibition is 10.1% (inactive).

For `CCOC(=O)c1cc(-c2ccc(Cl)s2)nc2c1c(C)nn2C`, the inhibition was 41.6% (active).

With `COc1ccc(-c2cc(C(F)(F)F)nc(SCC(=O)N3CCCCC3C)n2)cc1` (centres undefined), the inhibition is 52.4% (active).

In the case of `O=C(/C=C/c1ccc(Cl)c([N+](=O)[O-])c1)c1ccc(O)cc1`, the inhibition was 2.09% (inactive).

In the case of `COCCNS(=O)(=O)c1ccc2[nH]c(=O)[nH]c2c1`, the inhibition is 9.6% (inactive).

For `CN(C)CCCNC(=O)C(=O)Nc1ccc2c(c1)OCO2`, the inhibition is 13.4% (inactive).

Consider `COC(=O)c1ccc(-n2nnnc2SCC(=O)NCc2cccs2)cc1`, for which the inhibition was 10.1% (inactive).

`CCn1cc(C(=O)N[C@@H](C)Cn2nnc3ccccc32)c(=O)c2ccc(C)nc21`: the inhibition was 9.07% (inactive).

On to `Cc1ccc2c(c1)C1CN(C)CCC1N2C(=O)c1ccccc1NS(=O)(=O)c1ccc(F)cc1C` (centres undefined), for which the inhibition is 8.83% (inactive).

With `CC1Cc2cc(C(O)CN3CCCC3)ccc2N1C(=O)C(C)(C)C` (centres undefined), the inhibition was 6.03% (inactive).

Consider `CN1CCN(C(c2ccc(Cl)cc2)c2nnnn2Cc2ccco2)CC1` (centres undefined), for which the inhibition is 13.3% (inactive).

For the molecule `CC(Nc1nc(N2CCCC2)nc2ccccc12)c1ccccc1` (centres undefined), the inhibition was 48.2% (active).

On to `O=C(Nc1ccccc1Cl)/C(Cl)=C(\Cl)S(=O)c1ccccc1` (centres undefined), for which the inhibition is 57.5% (active).

On to `Cc1ccc(-n2c(SCC(=O)NC(C)(C)C)nnc2-c2cccnc2)cc1C`, for which the inhibition is 15.1% (inactive).

With `Cc1ccc(SCCC(=O)Nc2cc(C)on2)cc1`, the inhibition is 1.47% (inactive).

Regarding `COc1ccccc1NC(=O)c1sc(NC(=O)c2cccc(C)c2)c(C#N)c1C`, the inhibition is 11.9% (inactive).

Take `CCOc1ccc2nc(SCC(=O)OC(C)C)c(C#N)cc2c1`: the inhibition was 10.9% (inactive).

`O=C(O)CC1=C(Nc2ccccc2)C(=O)N(c2ccccc2)C1c1ccc(Cl)cc1` (centres undefined): the inhibition is 5.93% (inactive).

For `COc1ccccc1OCCNCC(O)COc1cccc2[nH]c3ccccc3c12` (centres undefined), the inhibition was 15.7% (inactive) and 44.9% (active).

With `Cc1cc(C)c2[nH]c(C)c(CN(C)Cc3ccccc3)c(=O)c2c1`, the inhibition was 12% (inactive).

Consider `CC(C)(C)NCC(O)COc1cccc2[nH]c(=O)[nH]c12` (centres undefined), for which the inhibition was 13.5% (inactive) and 12.7% (inactive).

Consider `CC1=CC(C)(C)N(C(=O)CSc2nccn2C)c2cc(C)ccc21`, for which the inhibition was 17.5% (inactive).

Turning to `C=CCOc1cccc(C2C(C(=O)c3ccc(C)o3)=C(O)C(=O)N2c2nnc(C)s2)c1` (centres undefined), the inhibition was 45.8% (active).

In the case of `OC[C@@H]1O[C@H](n2cnc3c(SCc4ccccc4)ncnc32)[C@H](O)[C@H]1O`, the inhibition was 48.2% (active).

Turning to `COc1ccc(C2(NC(=O)c3ccc(N4CCCCS4(=O)=O)cc3)CCCC2)cc1`, the inhibition is 6.96% (inactive).

Take `Cc1c(NC(=O)c2cc(-c3ccc(Cl)s3)nc3ccccc23)c(=O)n(-c2ccccc2)n1C`: the inhibition was 13.1% (inactive).

As for `CCn1c(C)cc2cc(NC(=O)CCCn3nc(C)cc3C)ccc21`, the inhibition is 6.1% (inactive).

Turning to `Cc1cccc2cc(CN(Cc3cccs3)C(=O)Nc3ccc(Cl)cc3)c(=O)[nH]c12`, the inhibition is 6.58% (inactive).

Take `CCc1ccc2nc3sc(C(=O)NCc4ccc5c(c4)OCO5)c(N)c3cc2c1`: the inhibition is 13.9% (inactive).

Take `CCN(CC)CCCN1C(=O)C(O)=C(C(=O)c2ccc(C)o2)C1c1ccccc1F` (centres undefined): the inhibition is 13.9% (inactive).

`NC(N)=N/N=C/c1ccc(Cl)c([N+](=O)[O-])c1`: the inhibition is 5.88% (inactive).

For `O=C(CN1CCC(n2nnc3cc(F)ccc32)CC1)Nc1cccc(F)c1`, the inhibition is 10.2% (inactive).

For the molecule `Cc1ccc(C)c2[nH]c(=O)c(C(c3nnnn3Cc3ccc(F)cc3)N3CCc4ccccc4C3)cc12` (centres undefined), the inhibition was 6.97% (inactive).

For `O=C(/C=C/c1ccc(Cl)c([N+](=O)[O-])c1)c1cccnc1`, the inhibition was 43.7% (active).

On to `Cc1nc2c(c(=O)[nH]1)CCN(C(=O)Cn1c3ccccc3c3ccccc31)C2`, for which the inhibition was 7.09% (inactive).

Regarding `O=C(O)C1CCN(C(=O)OCc2ccccc2)CC1`, the inhibition was 7.11% (inactive).

For the molecule `Cc1ccc(C)c(N2C(=O)c3cccc4c(N(C)C)ccc(c34)C2=O)c1`, the inhibition was 8.88% (inactive).

For the molecule `O=C(Nn1c(-c2ccccc2)nc2ccccc2c1=O)c1ccc([N+](=O)[O-])cc1`, the inhibition was 6.91% (inactive).

Regarding `O=C(Nc1cccnc1)c1ccc(Cl)c([N+](=O)[O-])c1`, the inhibition was 3.46% (inactive).

For `Cc1ccc2cc(CN(Cc3cccs3)Cc3nnnn3Cc3ccco3)c(=O)[nH]c2c1`, the inhibition was 12.8% (inactive).

As for `Cc1cc(C)cc(-c2nnc(SCC(=O)N3c4ccccc4CC3C)o2)c1` (centres undefined), the inhibition is 15.9% (inactive).

On to `CCOC(=O)c1cnc2[nH]c3ccccc3n2c1=O`, for which the inhibition is 4.64% (inactive).

Regarding `COc1ccc(C2=NNC(c3cccnc3)=Nc3ccc(Br)cc32)cc1OC`, the inhibition was 6.87% (inactive).

With `COc1ccc(C(=O)O/N=C(\N)Cc2ccc(Cl)cc2Cl)cc1OC`, the inhibition is 14.2% (inactive).

Regarding `CCOC(=O)N1CCN(C(=O)COc2ccc(Cl)cc2C)CC1`, the inhibition was 12.7% (inactive).

Regarding `CC(C)(C)C1=NN(CC(=O)NCc2ccncc2)C(=O)c2cc3ccccc3n2C1`, the inhibition was 4.49% (inactive).

As for `COc1ccc(-c2cc(C(F)(F)F)nc(SCCC(=O)N3CCCCC3C)n2)cc1` (centres undefined), the inhibition was 12.1% (inactive).

`COc1ccccc1CNC(=O)C1CCN(c2cnccn2)CC1`: the inhibition is 9.64% (inactive).

For orientation: inhibition means the drop in the measured response relative to a control, in per cent.
